The values that follow come from ChEMBL document CHEMBL2218924, “A broad activity screen in support of a chemogenomic map for kinase signalling research and drug discovery” (Biochem J, 2013).

In experiment [1] the target is T1, Dual specificity mitogen-activated protein kinase kinase 6 (Homo sapiens) (UniProt P52564).
T1 sequence (whole entry): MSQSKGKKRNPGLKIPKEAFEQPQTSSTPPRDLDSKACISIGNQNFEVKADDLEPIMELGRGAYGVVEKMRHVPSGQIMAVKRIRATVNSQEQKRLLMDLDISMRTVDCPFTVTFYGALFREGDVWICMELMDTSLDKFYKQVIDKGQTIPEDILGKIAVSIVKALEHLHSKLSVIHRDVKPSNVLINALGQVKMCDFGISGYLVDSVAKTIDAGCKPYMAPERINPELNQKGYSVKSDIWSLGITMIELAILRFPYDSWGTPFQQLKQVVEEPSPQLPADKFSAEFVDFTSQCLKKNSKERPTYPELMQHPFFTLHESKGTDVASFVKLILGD
Particulars: at 1 µM.

Experiment [2] addresses T1, Dual specificity mitogen-activated protein kinase kinase 6 (Homo sapiens). The note with it: at 10 µM.
Experiment [3] deals with T2, Dual specificity mitogen-activated protein kinase kinase 7 (Homo sapiens) (UniProt O14733).
T2 sequence (whole entry): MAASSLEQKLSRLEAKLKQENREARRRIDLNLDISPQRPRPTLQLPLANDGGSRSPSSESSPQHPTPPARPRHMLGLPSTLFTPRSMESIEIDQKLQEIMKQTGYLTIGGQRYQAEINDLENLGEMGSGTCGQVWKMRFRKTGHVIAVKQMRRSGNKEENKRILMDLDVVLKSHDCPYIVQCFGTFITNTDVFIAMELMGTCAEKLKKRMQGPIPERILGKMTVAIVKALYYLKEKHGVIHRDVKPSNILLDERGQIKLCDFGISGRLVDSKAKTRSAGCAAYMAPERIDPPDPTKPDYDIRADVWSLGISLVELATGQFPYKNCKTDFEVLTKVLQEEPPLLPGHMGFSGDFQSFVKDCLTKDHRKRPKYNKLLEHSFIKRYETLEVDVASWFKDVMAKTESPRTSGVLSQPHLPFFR
The note with it: at 1 µM.

Experiment [4] has as its target T2, Dual specificity mitogen-activated protein kinase kinase 7 (Homo sapiens). The note with it: at 10 µM.
For experiment [5], the target named is Myosin light chain kinase, smooth muscle (Homo sapiens) (UniProt Q15746). The note with it: at 1 µM.
Experiment [6] has the same target. The note with it: at 10 µM.
Experiment [7] deals with Mitogen-activated protein kinase kinase kinase 9 (Homo sapiens) (UniProt P80192). The note with it: at 1 µM.
For experiment [8] the target is unchanged. Particulars: at 10 µM.
The target of experiment [9] is Serine/threonine-protein kinase MRCK alpha (Homo sapiens) (UniProt Q5VT25). The note with it: at 10 µM.
Serine/threonine-protein kinase MRCK alpha (Homo sapiens), sequence (Q5VT25 whole entry): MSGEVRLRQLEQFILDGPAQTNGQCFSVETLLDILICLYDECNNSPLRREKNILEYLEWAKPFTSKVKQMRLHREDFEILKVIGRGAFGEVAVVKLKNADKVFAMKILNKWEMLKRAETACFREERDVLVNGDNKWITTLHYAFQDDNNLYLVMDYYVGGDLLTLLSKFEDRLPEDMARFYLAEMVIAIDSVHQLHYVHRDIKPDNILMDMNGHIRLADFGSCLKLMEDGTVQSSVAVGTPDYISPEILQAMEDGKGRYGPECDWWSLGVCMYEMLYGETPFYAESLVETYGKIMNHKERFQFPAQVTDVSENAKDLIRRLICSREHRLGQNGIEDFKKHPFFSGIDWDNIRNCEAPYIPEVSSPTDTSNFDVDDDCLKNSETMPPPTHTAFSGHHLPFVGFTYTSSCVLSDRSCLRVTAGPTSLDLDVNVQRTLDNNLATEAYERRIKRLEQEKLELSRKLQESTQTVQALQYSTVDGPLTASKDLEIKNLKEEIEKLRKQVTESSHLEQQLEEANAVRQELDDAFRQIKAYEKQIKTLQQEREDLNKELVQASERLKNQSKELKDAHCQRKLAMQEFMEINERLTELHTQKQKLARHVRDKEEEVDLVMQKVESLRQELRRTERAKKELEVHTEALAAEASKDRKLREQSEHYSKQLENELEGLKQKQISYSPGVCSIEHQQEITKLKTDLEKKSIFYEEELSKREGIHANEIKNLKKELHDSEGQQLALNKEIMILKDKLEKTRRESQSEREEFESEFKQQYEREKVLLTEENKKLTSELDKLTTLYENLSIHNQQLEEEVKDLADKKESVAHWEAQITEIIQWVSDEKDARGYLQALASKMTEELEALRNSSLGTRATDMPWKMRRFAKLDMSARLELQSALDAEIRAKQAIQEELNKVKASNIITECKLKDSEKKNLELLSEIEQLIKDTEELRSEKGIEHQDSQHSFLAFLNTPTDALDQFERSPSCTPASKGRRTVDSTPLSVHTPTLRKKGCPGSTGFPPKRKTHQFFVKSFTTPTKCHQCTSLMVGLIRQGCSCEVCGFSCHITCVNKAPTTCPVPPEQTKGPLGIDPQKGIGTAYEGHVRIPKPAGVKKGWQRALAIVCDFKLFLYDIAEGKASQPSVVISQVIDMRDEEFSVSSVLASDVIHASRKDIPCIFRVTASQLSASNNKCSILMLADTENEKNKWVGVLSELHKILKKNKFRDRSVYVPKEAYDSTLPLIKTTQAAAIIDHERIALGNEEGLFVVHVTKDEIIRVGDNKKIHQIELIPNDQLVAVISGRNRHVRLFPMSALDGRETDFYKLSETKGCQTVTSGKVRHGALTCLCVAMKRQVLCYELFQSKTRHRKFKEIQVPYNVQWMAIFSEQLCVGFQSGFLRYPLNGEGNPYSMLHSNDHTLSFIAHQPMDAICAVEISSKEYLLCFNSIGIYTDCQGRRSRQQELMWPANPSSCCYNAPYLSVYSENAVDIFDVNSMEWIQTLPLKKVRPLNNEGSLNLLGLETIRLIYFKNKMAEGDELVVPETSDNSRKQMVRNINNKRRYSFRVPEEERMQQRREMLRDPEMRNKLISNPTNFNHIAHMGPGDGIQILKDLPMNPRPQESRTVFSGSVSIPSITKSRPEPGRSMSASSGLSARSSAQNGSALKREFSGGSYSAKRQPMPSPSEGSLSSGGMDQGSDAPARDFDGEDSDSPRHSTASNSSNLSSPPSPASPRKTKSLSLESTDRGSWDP
The target of experiment [10] is Serine/threonine-protein kinase MRCK beta (Homo sapiens) (UniProt Q9Y5S2). The note with it: at 1 µM.
Serine/threonine-protein kinase MRCK beta (Homo sapiens), sequence (Q9Y5S2 whole entry): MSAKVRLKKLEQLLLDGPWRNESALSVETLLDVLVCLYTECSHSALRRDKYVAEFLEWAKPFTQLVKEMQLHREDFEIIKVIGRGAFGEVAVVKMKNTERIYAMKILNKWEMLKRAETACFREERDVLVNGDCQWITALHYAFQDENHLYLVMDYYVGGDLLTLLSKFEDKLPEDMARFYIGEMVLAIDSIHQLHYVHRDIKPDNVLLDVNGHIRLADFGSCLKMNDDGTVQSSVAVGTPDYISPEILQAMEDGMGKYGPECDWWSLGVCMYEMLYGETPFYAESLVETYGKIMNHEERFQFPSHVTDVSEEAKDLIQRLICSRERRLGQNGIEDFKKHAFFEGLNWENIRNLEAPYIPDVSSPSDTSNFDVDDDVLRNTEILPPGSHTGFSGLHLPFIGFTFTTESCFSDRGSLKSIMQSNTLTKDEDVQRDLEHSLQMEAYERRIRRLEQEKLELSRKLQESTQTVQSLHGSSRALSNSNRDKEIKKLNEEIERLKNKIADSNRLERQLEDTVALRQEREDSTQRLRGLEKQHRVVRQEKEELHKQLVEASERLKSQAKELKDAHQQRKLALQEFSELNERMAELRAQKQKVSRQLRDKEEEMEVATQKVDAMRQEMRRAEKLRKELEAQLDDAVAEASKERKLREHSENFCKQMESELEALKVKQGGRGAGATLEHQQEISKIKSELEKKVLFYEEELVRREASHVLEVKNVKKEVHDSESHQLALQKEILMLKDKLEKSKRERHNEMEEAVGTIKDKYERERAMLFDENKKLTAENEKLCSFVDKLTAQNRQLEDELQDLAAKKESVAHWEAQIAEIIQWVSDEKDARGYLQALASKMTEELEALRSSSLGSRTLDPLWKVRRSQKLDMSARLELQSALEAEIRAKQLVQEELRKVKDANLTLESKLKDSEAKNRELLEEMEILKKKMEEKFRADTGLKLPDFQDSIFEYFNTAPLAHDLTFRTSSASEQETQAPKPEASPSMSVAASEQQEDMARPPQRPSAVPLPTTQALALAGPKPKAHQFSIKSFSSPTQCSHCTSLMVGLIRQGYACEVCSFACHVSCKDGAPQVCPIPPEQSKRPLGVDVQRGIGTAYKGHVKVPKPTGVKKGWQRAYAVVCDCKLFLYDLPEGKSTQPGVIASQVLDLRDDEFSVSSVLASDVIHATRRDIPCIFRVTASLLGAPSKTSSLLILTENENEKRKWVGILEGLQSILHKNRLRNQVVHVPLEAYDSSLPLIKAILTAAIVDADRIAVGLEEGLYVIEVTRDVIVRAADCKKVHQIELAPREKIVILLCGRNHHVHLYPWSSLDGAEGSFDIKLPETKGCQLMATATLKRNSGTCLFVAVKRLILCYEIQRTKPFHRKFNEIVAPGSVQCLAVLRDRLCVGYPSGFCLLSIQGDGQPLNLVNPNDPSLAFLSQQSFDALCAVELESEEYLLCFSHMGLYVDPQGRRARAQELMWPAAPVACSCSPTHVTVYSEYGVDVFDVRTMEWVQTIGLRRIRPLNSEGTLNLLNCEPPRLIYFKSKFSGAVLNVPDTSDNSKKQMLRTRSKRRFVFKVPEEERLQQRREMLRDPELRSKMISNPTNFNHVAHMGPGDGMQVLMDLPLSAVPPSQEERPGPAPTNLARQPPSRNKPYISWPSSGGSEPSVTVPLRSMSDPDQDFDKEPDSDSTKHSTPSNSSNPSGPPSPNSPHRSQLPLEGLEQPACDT
For experiment [11] the target is unchanged. The note with it: at 10 µM.
For experiment [12], the target named is Ribosomal protein S6 kinase alpha-5 (Homo sapiens) (UniProt O75582). The note with it: at 1 µM.
Ribosomal protein S6 kinase alpha-5 (Homo sapiens), sequence (O75582 whole entry, looked up): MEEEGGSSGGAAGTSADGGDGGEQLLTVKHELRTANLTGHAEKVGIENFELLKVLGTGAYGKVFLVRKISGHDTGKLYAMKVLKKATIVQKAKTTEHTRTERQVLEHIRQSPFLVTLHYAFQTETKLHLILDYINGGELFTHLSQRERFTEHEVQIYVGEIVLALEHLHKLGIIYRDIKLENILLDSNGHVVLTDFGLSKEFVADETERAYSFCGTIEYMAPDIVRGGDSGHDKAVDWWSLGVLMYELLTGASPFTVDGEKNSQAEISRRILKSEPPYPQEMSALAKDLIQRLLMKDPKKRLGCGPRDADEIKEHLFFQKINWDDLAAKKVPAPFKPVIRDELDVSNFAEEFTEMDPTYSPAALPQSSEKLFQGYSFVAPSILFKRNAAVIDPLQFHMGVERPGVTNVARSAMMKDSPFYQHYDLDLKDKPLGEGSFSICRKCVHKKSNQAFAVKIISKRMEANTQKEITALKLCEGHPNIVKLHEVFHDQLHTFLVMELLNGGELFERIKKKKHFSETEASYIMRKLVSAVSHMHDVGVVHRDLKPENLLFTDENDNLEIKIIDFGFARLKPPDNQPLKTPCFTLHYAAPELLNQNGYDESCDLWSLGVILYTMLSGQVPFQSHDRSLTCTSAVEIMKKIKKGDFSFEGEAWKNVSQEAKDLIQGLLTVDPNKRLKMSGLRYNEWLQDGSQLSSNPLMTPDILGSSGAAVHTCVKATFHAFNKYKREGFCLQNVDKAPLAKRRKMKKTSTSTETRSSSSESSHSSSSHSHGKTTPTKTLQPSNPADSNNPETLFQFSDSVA
The target is the same in experiment [13]. The note with it: at 10 µM.
Experiment [14] concerns the target Ribosomal protein S6 kinase alpha-4 (Homo sapiens) (UniProt O75676). Particulars: at 1 µM.
For experiment [15] the target is unchanged. The note with it: at 10 µM.
Experiment [16] concerns the target SRSF protein kinase 3 (Homo sapiens) (UniProt Q9UPE1). The note with it: at 10 µM.
Experiment [17] addresses T3, Serine/threonine-protein kinase 4 (Homo sapiens) (UniProt Q13043).
T3 sequence (whole entry): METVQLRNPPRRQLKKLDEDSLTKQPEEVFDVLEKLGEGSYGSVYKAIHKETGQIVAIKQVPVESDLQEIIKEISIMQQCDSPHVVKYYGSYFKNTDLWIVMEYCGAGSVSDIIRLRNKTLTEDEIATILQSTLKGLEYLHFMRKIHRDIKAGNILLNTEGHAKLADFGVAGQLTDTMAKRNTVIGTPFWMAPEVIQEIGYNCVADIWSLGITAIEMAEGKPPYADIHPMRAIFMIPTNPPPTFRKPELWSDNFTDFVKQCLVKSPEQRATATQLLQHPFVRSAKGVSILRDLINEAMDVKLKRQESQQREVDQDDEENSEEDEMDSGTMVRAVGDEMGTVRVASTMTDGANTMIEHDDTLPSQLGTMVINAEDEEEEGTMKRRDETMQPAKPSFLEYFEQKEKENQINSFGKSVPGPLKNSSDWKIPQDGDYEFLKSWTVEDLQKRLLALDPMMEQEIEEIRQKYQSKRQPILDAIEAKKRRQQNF
Particulars: at 10 µM.

In experiment [18] the target is Serine/threonine-protein kinase MRCK alpha (Homo sapiens) (UniProt Q5VT25). The note with it: at 1 µM.
Experiment [19] addresses SRSF protein kinase 3 (Homo sapiens) (UniProt Q9UPE1). Particulars: at 1 µM.
In experiment [20] the target is T3, Serine/threonine-protein kinase 4 (Homo sapiens). The note with it: at 1 µM.

Molecules are shown by their SMILES.

SRSF protein kinase 3 (Homo sapiens), sequence (Q9UPE1 whole entry): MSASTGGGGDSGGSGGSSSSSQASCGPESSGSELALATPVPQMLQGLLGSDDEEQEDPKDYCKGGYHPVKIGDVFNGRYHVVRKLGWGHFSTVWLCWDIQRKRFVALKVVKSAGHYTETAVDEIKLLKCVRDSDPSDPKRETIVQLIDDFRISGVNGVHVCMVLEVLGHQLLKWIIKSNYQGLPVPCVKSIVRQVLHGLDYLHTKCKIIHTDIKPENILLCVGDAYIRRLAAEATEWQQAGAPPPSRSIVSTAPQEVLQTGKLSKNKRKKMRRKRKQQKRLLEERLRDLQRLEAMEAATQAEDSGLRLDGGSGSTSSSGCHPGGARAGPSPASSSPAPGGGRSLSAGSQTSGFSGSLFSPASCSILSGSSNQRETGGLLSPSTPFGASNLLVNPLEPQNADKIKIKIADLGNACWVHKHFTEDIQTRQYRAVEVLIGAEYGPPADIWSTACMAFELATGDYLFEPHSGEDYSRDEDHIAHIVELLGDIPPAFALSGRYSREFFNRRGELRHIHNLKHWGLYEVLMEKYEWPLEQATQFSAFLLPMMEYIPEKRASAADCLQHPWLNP

As for `Cc1cc2ncc(-c3ccccc3)nc2cc1C`, the residual activity in [1] was determined as 86%; in experiment [2], 106%; in experiment [3], 76%; in experiment [4] it was 93%; in [5] it was 77%; in experiment [6], 96%. Also, the residual activity in experiment [7] is 92%; in experiment [8] it was 102%; in experiment [9], 81%; in experiment [10], 92%; in [11], 88%; in experiment [12], 134%. Besides, the residual activity in [13] stood at 103%; in experiment [14], 92%; in experiment [15] it was 103%; in experiment [16], 87%; in [17], 125%.

`CN(C)CCCn1cc(C2=C(c3c[nH]c4ccccc34)C(=O)NC2=O)c2ccccc21`: the residual activity in experiment [3] is 79%; in experiment [5] it was 20%; in [6] it was 7%; in experiment [7], 58%; in [8], 13%; in experiment [18] it was 115%. In addition, the residual activity in [9] was 76%; in experiment [11], 40%; in experiment [12], 24%; in [13] it was 4%; in experiment [14], 18%; in experiment [15], 3%. Besides, the residual activity was found to be 113% in experiment [19], 55% in [16], 40% in [20] and 9% in experiment [17].

As to `Cc1ccc(S(=O)(=O)/C=C/C#N)cc1`, the residual activity in experiment [1] was 124%; in experiment [2], 94%; in experiment [3], 93%; in experiment [4] it was 77%; in experiment [5], 95%; in [6], 85%. Further, the residual activity in experiment [7] came out at 97%; in experiment [8] it was 97%; in [18], 86%; in [9] it was 95%; in experiment [10], 89%; in [11], 92%. Besides, the residual activity in experiment [12] came out at 111%; in experiment [13], 125%; in experiment [14] it was 105%; in experiment [15], 99%; in [19], 100%; in experiment [16], 102%. In addition, the residual activity turned out to be 79% in [20] and 109% in [17].

Take `N#CCCc1ccc2c(c1)-c1[nH]c3ccc([N+](=O)[O-])cc3c1CC(=O)N2`: the residual activity in experiment [7] was 7%; in [8] it was 2%; in [18], 35%; in [9], 19%; in experiment [10], 9%; in experiment [11], 6%. Besides, the residual activity in experiment [15] amounted to 79%; in [20], 10%; in experiment [17], 6%.

On to `C[C@@H](N)[C@H]1CC[C@H](C(=O)Nc2ccncc2)CC1`, for which the residual activity in experiment [1] was found to be 101%; in [2], 99%; in experiment [3], 107%; in experiment [4] it was 121%; in experiment [7], 105%; in experiment [8] it was 101%. Besides, the residual activity in [18] was determined as 98%; in experiment [9], 84%; in experiment [10] it was 95%; in experiment [11] it was 69%; in experiment [12] it was 90%; in [13], 50%. Further, the residual activity is 82% in [14]; 58% in experiment [15]; 96% in experiment [19]; 98% in experiment [16]; 105% in experiment [20]; 79% in [17].

Turning to `COc1ccc(OC)c2c(=S)c3ccccc3[nH]c12`, the residual activity was 112% in [1]; 96% in experiment [2]; 81% in experiment [3]; 90% in experiment [4]; 132% in experiment [5]; 71% in [6]. Moreover, the residual activity worked out at 89% in experiment [8]; 119% in experiment [18]; 93% in experiment [9]; 88% in experiment [10]; 95% in experiment [11]; 93% in experiment [12]. The residual activity in experiment [13] turned out to be 122%; in [14], 100%; in experiment [15], 89%; in experiment [19] it was 103%; in [16], 79%; in experiment [20] it was 74%. Further, the residual activity in experiment [17] worked out at 99%.

`c1ccc2c(-c3ccncc3)c[nH]c2c1`: the residual activity in [1] is 77%; in [2], 93%; in [3], 101%; in experiment [4], 94%; in [5], 72%; in experiment [6], 66%. In addition, the residual activity is 74% in experiment [7]; 60% in experiment [8]; 94% in [10]; 60% in experiment [11]; 80% in experiment [14]; 54% in experiment [15]. Besides, the residual activity in [19] is 102%; in [16], 80%; in experiment [20] it was 89%; in experiment [17], 97%.

As for `O=[N+]([O-])c1ccc(-c2nc(-c3ccc(F)cc3)c(-c3ccncc3)[nH]2)cc1`, the residual activity amounted to 50% in experiment [1]; 4% in experiment [2]; 101% in [3]; 98% in experiment [4]; 100% in experiment [5]; 86% in experiment [6]. Also, the residual activity in experiment [8] was determined as 83%; in [18], 126%; in experiment [9] it was 98%; in experiment [10] it was 91%; in experiment [11], 89%; in experiment [12], 108%. Further, the residual activity in experiment [13] amounted to 119%; in experiment [14], 87%; in experiment [15] it was 85%; in [19] it was 105%; in [16] it was 104%; in [20], 74%. The residual activity in experiment [17] was 114%.
